Eight targets from the supplement of paper PMC11482750 can be followed below.

± gives the standard deviation of the averaged measurements.

Compound in the experiment: CCC1CCC(=O)O1 [γ-hexalactone]
Briefly: control-subtracted net OSN firing rate; higher = stronger neuronal activation. To be noted: odorant dilution (vol/vol): 1/100. How it is done:
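Single sensillum recordings from olfactory sensory neurons. The neurons sit in the maxillary palp or antennal sensilla of D. melanogaster (wild type, mutants, or at1 empty-neuron lines expressing Or42a homologs or the A181D S307P mutant) and of four Scaptomyza species. Each odorant was given as a 1 s pulse from 20 µl loaded on filter paper at 1:100 vol/vol, diluted in mineral oil (γ-hexalactone in DMSO). Spikes were counted in a 0.5 s window starting 0.2 s after onset, background was subtracted, the count was doubled, and the mean solvent-control response was subtracted.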
For the target Canton-S ab7b, the “control-subtracted net OSN firing rate” value is -2 ± 3.3 spikes/s.

In the case of Or67dGal4, UAS-Sfla Or42a4 at1, the “control-subtracted net OSN firing rate” value came out at 6 ± 9.1 spikes/s.

Take Canton-S pb2a: the “control-subtracted net OSN firing rate” value is -7.5 ± 12 spikes/s.

Regarding Canton-S pb3a, the “control-subtracted net OSN firing rate” value is -1.14 ± 8.2 spikes/s.

In the case of Canton-S ab10a, the “control-subtracted net OSN firing rate” value was -0.4 ± 7.9 spikes/s.

Canton-S pb1b: the “control-subtracted net OSN firing rate” value was -7.71 ± 12 spikes/s.

Regarding Canton-S pb1a, the “control-subtracted net OSN firing rate” value is 167 ± 28 spikes/s.

Regarding Canton-S ai3b, the “control-subtracted net OSN firing rate” value is -2.5 ± 6.8 spikes/s.
